Test systems include SK-MEL-2 melanoma; EKVX NSCLC; SN12C renal; UO-31 renal; TK-10 renal; ACHN renal; CAKI-1 renal; A498 renal; CCRF-CEM leukemia; MOLT-4 leukemia.
Holding throughout (test): NCI-60 one-dose screen, 48 h (100 = growth as untreated, 0 = no growth, -100 = all killed)
Settings in all cases: 10 µM unless noted

Each structure is given as a SMILES string. This is part of a sample that, as a whole, favours compounds with a hit. Of some 83,000 tested, about 20% had one in any assay.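 Growth was measured after 48 h exposure to one concentration of compound in 96-well plates. Values under 10 count as active.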 Values without a mark were called inactive. Active and inactive are the calls of the source.

Regarding `CCNc1nc(-c2ccc(Cl)c(OC)c2)c(-c2ccnc(NCCCNS(=O)(=O)c3ccc(Cl)cc3)n2)s1`, the growth is -27.1% (active) with SK-MEL-2 melanoma; 75.4% in the assay on EKVX NSCLC; 66.5% with SN12C renal; 64.9% in the assay with UO-31 renal; 43.7% with TK-10 renal; 74.1% with ACHN renal. The growth in the assay with CAKI-1 renal was 59%; with A498 renal it was 66.8%; with CCRF-CEM leukemia it was 31.6%; in the assay on MOLT-4 leukemia, 22.2%.
For the compound `CS(=O)(=O)c1cccc(-c2c(-c3cccc(OS(N)(=O)=O)c3)nc3sccn23)c1`, the growth was 117% in the assay on SK-MEL-2 melanoma; 95.3% in the assay with EKVX NSCLC; 102% in the assay on SN12C renal; 75.5% in the assay on UO-31 renal; 108% with TK-10 renal; 99.2% with ACHN renal. In addition, the growth in the assay on CAKI-1 renal is 81.2%; in the assay with A498 renal, 100%; in the assay on CCRF-CEM leukemia it was 107%; in the assay with MOLT-4 leukemia, 105%.
Turning to `COc1ccc2[nH]cc(C(c3cc(F)cc(F)c3)c3c[nH]c4ccc(OC)cc34)c2c1`, the growth was 62.5% in the assay on SK-MEL-2 melanoma; 88.4% with EKVX NSCLC; 87.3% in the assay with SN12C renal; 44.2% with UO-31 renal; 124% with TK-10 renal; 82.9% in the assay with ACHN renal. Further, the growth is 101% with CAKI-1 renal, 77.8% in the assay on A498 renal, 60.1% in the assay on CCRF-CEM leukemia and 37.4% in the assay with MOLT-4 leukemia.
For the compound `COC(=O)[C@]1(C)CCC[C@]2(C)[C@H]3C[C@H]4C(C(C)C)=C[C@]3(CC[C@H]21)[C@H]1[C@@H]4[C@@H](OCCC#N)CC[C@@H]1OCCC#N`, the growth with SK-MEL-2 melanoma was 28.8%; in the assay on EKVX NSCLC, 29.9%; with SN12C renal, 2.29% (active); in the assay on UO-31 renal, 32.6%; with TK-10 renal it was 46.2%; with ACHN renal, 39.2%. The growth was 51.8% in the assay with CAKI-1 renal, 66.8% with A498 renal, 19.1% with CCRF-CEM leukemia and 4.3% (active) in the assay with MOLT-4 leukemia.
Take `COc1ccc(-c2csc(N(C(=O)N3CCN(c4cc5c(cc4F)c(=O)c(C(=O)O)cn5C4CC4)CC3)c3ccccc3)n2)cc1`: the growth in the assay on SK-MEL-2 melanoma is 0.424% (active); in the assay with EKVX NSCLC, 15.8%; in the assay with SN12C renal it was 6.41% (active); in the assay with UO-31 renal it was 4.2% (active); in the assay on TK-10 renal, 32.1%; in the assay on ACHN renal, -62.5% (active). Also, the growth was 6% (active) in the assay on CAKI-1 renal, 3.67% (active) with A498 renal, 24.9% in the assay with CCRF-CEM leukemia and 16% in the assay with MOLT-4 leukemia.
On to `C1=C(N2CCCC2)CCC1`, for which the growth was 112% in the assay on SK-MEL-2 melanoma; 95.2% with EKVX NSCLC; 98.1% with SN12C renal; 73.5% with UO-31 renal; 121% with TK-10 renal; 111% with ACHN renal. Further, the growth in the assay on CAKI-1 renal is 79.1%; in the assay with A498 renal it was 109%; with CCRF-CEM leukemia, 106%; in the assay with MOLT-4 leukemia, 96.6%.
Regarding `Cc1nc(N2CCOCC2)sc1S(N)(=O)=O`, the growth was 98.6% in the assay with SK-MEL-2 melanoma; 101% with EKVX NSCLC; 94.5% in the assay on SN12C renal; 86.5% in the assay on UO-31 renal; 90.1% in the assay with TK-10 renal; 100% in the assay on ACHN renal. Further, the growth in the assay with CAKI-1 renal is 96.9%; with A498 renal, 93.4%; with CCRF-CEM leukemia it was 105%; in the assay with MOLT-4 leukemia, 107%.
With `CC[C@@H](C(=O)[C@@H](C)[C@@H](O)[C@H](C)[C@@H]1O[C@@H]([C@@H](CC)C(=O)NCCc2ccc(F)cc2)CC[C@@H]1C)C1O[C@]2(C=CC(=O)[C@]3(CC[C@@](C)([C@H]4CC[C@](O)(CC)[C@H](C)O4)O3)O2)[C@H](C)C[C@@H]1C` (stereo not given in full), the growth with SK-MEL-2 melanoma was 53%; with EKVX NSCLC, 29.6%; in the assay with SN12C renal it was 37.7%; with UO-31 renal, 19.2%; with TK-10 renal it was 16.6%; in the assay on ACHN renal, 9.48% (active). Also, the growth in the assay on CAKI-1 renal was 14.2%; with A498 renal, 34.6%; in the assay with CCRF-CEM leukemia, 40.1%; in the assay on MOLT-4 leukemia, 19.2%.
As to `CCCCN1C(=O)/C(=c2\sc3n(c2=O)C2C(NN=3)N(CC)C(=O)N2CC)c2ccccc21` (stereo not given), the growth is 21.9% in the assay on SK-MEL-2 melanoma; 52.1% in the assay with EKVX NSCLC; 19.3% in the assay with SN12C renal; 18.4% in the assay with UO-31 renal; 55.9% in the assay with TK-10 renal; 23.9% with ACHN renal. For the same compound, the growth in the assay with CAKI-1 renal was 18.1%; in the assay on A498 renal, -2.15% (active); in the assay with CCRF-CEM leukemia, 7.34% (active); in the assay with MOLT-4 leukemia, 11.1%.
`CCOC(=O)C(=Cc1cccc(Cl)c1)C(=O)OCC`: the growth in the assay with SK-MEL-2 melanoma was 25.3%; in the assay on EKVX NSCLC it was 78.7%; with SN12C renal, 33.3%; in the assay on UO-31 renal, -56.2% (active); with TK-10 renal, 3.56% (active); in the assay with ACHN renal, -72.9% (active). For the same compound, the growth in the assay on CAKI-1 renal was 61.5%; in the assay with A498 renal, 112%; in the assay with CCRF-CEM leukemia, -1.23% (active); in the assay on MOLT-4 leukemia, 13.4%.
In the case of `S=C(Nc1ccc(-c2nc(N3CCOCC3)c3cccn3n2)cc1)Nc1cccnc1`, the growth is 43.5% in the assay on SK-MEL-2 melanoma; 46.7% in the assay on EKVX NSCLC; 28.8% in the assay with SN12C renal; 15.1% in the assay with UO-31 renal; 21.4% with TK-10 renal; 37.3% with ACHN renal. Besides, the growth in the assay on CAKI-1 renal is 60.6%; in the assay with A498 renal, -13.3% (active); with CCRF-CEM leukemia, 22.1%; in the assay on MOLT-4 leukemia, 36.8%.
Turning to `O=S(=O)(Nc1cc(Br)c(O)c2ccccc12)c1ccc(F)cc1`, the growth in the assay with SK-MEL-2 melanoma is 87.8%; with EKVX NSCLC, 109%; in the assay on SN12C renal, 49.3%; with UO-31 renal, 48.5%; in the assay on TK-10 renal, 123%; in the assay on ACHN renal, 71.2%. For the same compound, the growth with CAKI-1 renal was 80.5%; with A498 renal, 89.9%; with CCRF-CEM leukemia it was 11%; in the assay with MOLT-4 leukemia, -40.3% (active).
`CN(C)CCNC(=O)c1cccc(-c2cnc3ccc(-c4ccc5c(c4)OCO5)nn23)c1`: the growth in the assay with SK-MEL-2 melanoma was 69.8%; with EKVX NSCLC it was 90%; with SN12C renal, 70.8%; in the assay with UO-31 renal, 36.8%; in the assay with TK-10 renal it was 75.9%; with ACHN renal it was 47.8%. Moreover, the growth is 36.8% with CAKI-1 renal, 90.7% with A498 renal, 75.7% with CCRF-CEM leukemia and 59.4% in the assay on MOLT-4 leukemia.

(Values after PubChem BioAssay (NCI).)
